Screens deposited in PubChem by The Scripps Research Institute Molecular Screening Center.
MITF inh – human MITF inhibition, primary screen; AlphaScreen MITF homodimerization, bead proximity signal; O75030; inhibition, % at 2.6 µM; hit rate 0.91% among 650,000; in the data active means inhibition above about 50%
TEAD-YAP inh – TEAD-YAP interaction inhibition. hit rate 1.4% among 640,000. HEK-TIYL cells, TEAD-Gal4/YAP UAS-luciferase luminescence. AID 1259422. inhibition, % at 9.12 µM; in the data active means inhibition above about 32%
FBW7 activator – activators of human E3 ligase FBW7; hit rate 0.13% among 650,000; AlphaScreen FBW7–phospho-cyclin E peptide binding, activator screen; AID 1259310; normalized activity (activation), % at 26.1 µM; Q969H0; in the data active means normalized activity above about 1.9%;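 further: purified mutant Fbw7 with reduced substrate affinity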
GPR151 ag – activates the human receptor GPR151; Q8TDV0; PathHunter beta-arrestin GPR151 cells, luminescence; activation, % at 11.2 µM; hit rate 1% among 650,000; AID 1508602; in the data active means activation above about 4.9%
Target sequence (Q8TDV0 whole entry, looked up): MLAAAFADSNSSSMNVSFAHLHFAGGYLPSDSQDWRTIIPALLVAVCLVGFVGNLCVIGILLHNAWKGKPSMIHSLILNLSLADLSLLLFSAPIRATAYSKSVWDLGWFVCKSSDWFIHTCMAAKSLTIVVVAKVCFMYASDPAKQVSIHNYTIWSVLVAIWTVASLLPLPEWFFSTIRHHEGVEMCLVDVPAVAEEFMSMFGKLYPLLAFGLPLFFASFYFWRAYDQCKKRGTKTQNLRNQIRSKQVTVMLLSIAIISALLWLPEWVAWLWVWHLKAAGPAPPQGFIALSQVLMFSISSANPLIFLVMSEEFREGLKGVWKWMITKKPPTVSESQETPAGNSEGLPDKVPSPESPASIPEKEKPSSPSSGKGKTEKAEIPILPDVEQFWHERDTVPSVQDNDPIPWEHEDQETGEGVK
Large screens that a line does not name were inactive. Rows were chosen to be rich in hits. Some 3.5% of all compounds tested hit in one or more screens of this group.

COc1ccc(C2CC(=O)n3c(nc4ccccc43)S2)cc1 (stereo unspecified)	TEAD-YAP inh 79.8
N#Cc1sc(NC(=O)c2ccc(F)c(F)c2)nc1Cl	none
Cc1cc(C)cc(NCc2ccccn2)c1	none
COC(CNC(=O)C(=O)NCC1OCCN1C(=O)c1ccc2c(c1)OCO2)OC (stereo unspecified)	none
Cc1nc2c(ccc3nc(NC(=O)Cc4ccccc4)sc32)s1	none
Cc1cc(C(=O)NNC(=S)NCC2CCCO2)no1 (stereo unspecified)	none
CC1=C(C(=O)NCCc2ccc(S(N)(=O)=O)cc2)C2(CCC(C)CC2)OC1=O (stereo unspecified)	FBW7 activator 2.0
Clc1cccc(-n2cc(-c3ccccc3)c3c(N4CCN(c5ccccc5Cl)CC4)ncnc32)c1	none
COCCNc1nccn2c(-c3ccoc3)cnc12	FBW7 activator 2.1
CN(C)CCn1c2ccccc2c2cnc(N)c(C#N)c21	TEAD-YAP inh 93
CC(C)C(C)(C#N)NC(=O)CSc1nc2ccc([N+](=O)[O-])cc2s1 (stereo unspecified)	none
Cc1cc(C)c(C(N)=O)c(SCC(=O)Nc2nccs2)n1	none
c1ccc(-c2nc(NC3CCCCC3)c3ccccc3n2)cc1	none
Cc1ccc(C(=O)Nc2ccc(O)cc2C(=O)O)cc1[N+](=O)[O-]	MITF inh 79.9
COc1cc(/C=N/NC(=O)Cn2c3ccccc3c(=O)c3ccccc32)ccc1O	TEAD-YAP inh 53
Cc1ccc2c(C)nc(N3CCCC(NCC4COc5ccccc5O4)CC3)nc2c1 (stereo unspecified)	FBW7 activator 1.9
COc1ccc(-n2nc(C(=O)NCc3ccccn3)c3ccccc3c2=O)c(OC)c1	none
N#CCCn1cc(/C=N/NC(N)=S)c(-c2ccc(F)cc2)n1	none
Oc1c(C(Nc2nccs2)c2cccnc2)ccc2cccnc12 (stereo unspecified)	MITF inh 89, TEAD-YAP inh 67
CCCC(=O)Nc1ccc(C(=O)Nc2ccc(NC(C)=O)cc2)cc1	none
O=C1CSC(c2cccc(C(F)(F)F)c2)N1c1ccc2ccccc2c1 (stereo unspecified)	none
COc1cccc(/C=N/NC(=O)c2ccc(N(C)S(=O)(=O)c3ccccc3)cc2)c1O	TEAD-YAP inh 80
Cc1cc(C(=O)COC(=O)c2cccnc2Cl)c(C)n1Cc1cccs1	TEAD-YAP inh 47
Cc1ccc(CN2C(=O)C(=O)c3cc([N+](=O)[O-])ccc32)cc1	TEAD-YAP inh 66.2
CN(C)c1cccc2c1C(=O)c1ccccc1C2=O	MITF inh 55.4
OCc1cccc(-c2cnn3c(N4CCC[C@H]4CO)ccnc23)c1	TEAD-YAP inh 66
COc1cc2ncnc(NC3CCN(Cc4ccccc4)CC3)c2cc1OC	none (no result: MITF inh, TEAD-YAP inh, FBW7 activator)
O=C(Oc1cccc(NC(=O)c2ccccc2Cl)c1)c1ccc2c(c1)OCO2	TEAD-YAP inh 60
COc1ccc(C(=O)c2oc3ccc(NC(C)=O)cc3c2C)cc1	none
O=C(O)CCC(=O)n1c(/C=C/c2ccccc2)nc2ccccc21	TEAD-YAP inh 83
Cc1ccc(C2=NC(C)(C)N=C2SCC(=O)Nc2ccc3c(c2)OCCO3)cc1	FBW7 activator 3.7
Fc1cccc(Nc2nc(NCC3CCCO3)c3ccccc3n2)c1 (stereo unspecified)	TEAD-YAP inh 45
Cc1c(C(=O)C(=O)N2CC=C(c3ccccc3)CC2)c2ccccc2n1C	TEAD-YAP inh 52
CCC(=O)Nc1ccc2nc(SCC(=O)N3CCN(c4ccccc4)CC3)sc2c1	TEAD-YAP inh 45
CCOc1ccccc1NC(=O)c1c(NC(=O)Cc2ccc(OC)cc2)sc2c1CCCCC2	none
CC1CCC2(OC1)OC1CC3C4CCC5C[C@@H](O)CCC5(C)C4=CCC3(C)C1[C@@H]2C (stereo partly specified)	none
O=C(O)CCCSc1nc2ccccc2[nH]1	none
O=C1CCCN1CCCNc1nc(-c2cccs2)nc2c1ncn2-c1ccsc1	TEAD-YAP inh 54.8
CNC(=O)c1ccccc1Nc1cc(NC(=O)Cc2cccs2)ncc1C(F)(F)F	TEAD-YAP inh 74
COc1ccccc1N=c1scc(-c2ccc3c(c2)NC(=O)CO3)n1CC1CCCO1 (stereo unspecified)	none
N#Cc1cnc(N)c(C#N)c1Nc1ccccc1	TEAD-YAP inh 38
CCNc1cc(N2CCN(CC)CC2)c2noc3c2c1C(=O)c1ccccc1-3	MITF inh 61
COCCNC(=O)CC(=O)N/N=C/c1ccc(O)c(OC)c1	none
Clc1ccccc1CCNc1ncnc2ccccc12	TEAD-YAP inh 35
Cc1cc(C(=O)N/N=C/c2ccc(O)c(O)c2O)c2ccccc2n1	MITF inh 82
O=C(c1ccco1)N1CCN(Cc2ccc(Br)cc2)CC1	none
O=C(COc1ccc(Cl)cc1Cl)Nc1ccc2c3c(cccc13)CC2	none
